Compound activity: PubChem BioAssay, several laboratories
Hits are enriched below; roughly 3.3% of the tested compounds scored in any of these assays.
697 NFkB inh: inhibitors of the PMA/ionomycin-induced NF-kB reporter in 697 B cells; hit rate 0.33% among 330,000; 697 B-cell NF-kB luciferase reporter, 16 h; inhibition, % at 4 µM; in the data active = inhibition above about 35%
SMARCA2 activ: increases SMARCA2 function in MMTV reporter cells; activation, % at 9.1 µM; hit rate 1% among 370,000; MG213 cells, MMTV-luciferase reporter, dexamethasone, overnight; in the data active = activation above about 7.8%
esBAF inh: SWI/SNF esBAF complex inhibition | mouse ES cells, Bmi1-luciferase knock-in reporter, 24 h; 100% = twice the neutral-well signal | reporter increase, % at 12.5 µM | hit rate 2% among 350,000 | AID 602393; in the data active = activation above about 40%;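 also: a rise in the Bmi1 reporter signal indicates esBAF inhibition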
Jurkat NFkB inh: lowers PMA/ionomycin-induced NF-kB signal in Jurkat cells; PMA/ionomycin-induced NF-kB luciferase reporter, luminescence; inhibition, % at 4 µM; hit rate 0.53% among 330,000; AID 435003; in the data active = inhibition above about 50%
Gli-Sufu block: Gli-Sufu pathway antagonism; inhibition, % at 5 µM; hit rate 0.74% among 340,000; Sufu-KO-LIGHT fibroblasts, Gli luciferase reporter luminescence;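 active = inhibition above about 55%, limit read from the data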
SMARCA2 conf: SMARCA2 activation, confirmation screen; shares compounds with SMARCA2 activ; MG213 cells, MMTV-luciferase with dexamethasone, luminescence, overnight; MG213 cells expressing E1A, Rb sequestered; DMSO wells 0%, reference activator 100%; activation, % at 9.1 µM; hit rate 30% among 3,500; AID 652260;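 active = activation above its plate's cutoff, the mean activation of tested wells plus 3 SD, cut at about 7.9% in these data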
GAL4-VP16 Luc: counter-screen for SMARCA2 activators: GAL4-VP16 luciferase reporter activation; shares compounds with SMARCA2 activ; HEK293 GAL4-VP16 pG5luc reporter, luciferase luminescence; scaled: DMSO wells 0%, SAHA wells 100%; activation, % at 9.1 µM; hit rate 41% among 3,500;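 active = activation above the solvent-only control well mean plus 3 SD, averaged across control plates, cut at about 5.2% in these data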
Of the large screens only hits and unclear results are named; the others gave an inactive call (follow-up assays come after a bar, where shown).

COc1cccc(OCCn2cc(/C=N/NC(=O)c3ccncc3)c3ccccc32)c1	none (no result: esBAF inh)
O=C(NC1CCCc2c1cnn2-c1ccc(F)cc1F)c1ccccn1 (configuration not stated)	none (no result: esBAF inh)
CCN(CC)c1ccc(/C=N/NC(=O)c2ccoc2C)cc1	SMARCA2 activ 11 (no result: esBAF inh) | SMARCA2 conf inactive | GAL4-VP16 Luc 11
Cc1cccn2c(=O)c3cc(C(=O)NC4CCCC4)c(=N)n(C4CCCCC4)c3nc12	SMARCA2 activ 8.2 | SMARCA2 conf 8.3 | GAL4-VP16 Luc inactive
CCC(C)(C)c1ccc2c(c1)C(=O)c1ccccc1C2=O	none
Cc1ccccc1S(=O)(=O)N1C[C@@H](O)COC[C@H]2O[C@@H](CC(=O)N3CCCCC3)CC[C@@H]21	none (no result: 697 NFkB inh, SMARCA2 activ, Jurkat NFkB inh, Gli-Sufu block)
O=C(Nc1cccc(F)c1)c1ccc2ncsc2c1	none (no result: SMARCA2 activ)
Cc1cccc(C)c1NC(=O)C1C(c2ccc3c(c2)OCO3)=Nc2ccccc2N1C(=O)c1ccccn1 (configuration not stated)	SMARCA2 activ 8.1 (no result: 697 NFkB inh, esBAF inh, Jurkat NFkB inh, Gli-Sufu block) | SMARCA2 conf inactive | GAL4-VP16 Luc inactive
Oc1ccc(Br)cc1-c1cc(-c2ccco2)[nH]n1	none (no result: esBAF inh)
COc1cccc(CC(=O)Nc2nc(C)cs2)c1	SMARCA2 activ 8.6 | SMARCA2 conf inactive | GAL4-VP16 Luc inactive
CCOC(=O)C1=CCC(c2cc3ccccc3[nH]2)NC1 (configuration not stated)	SMARCA2 activ 11.2 (no result: 697 NFkB inh, esBAF inh, Jurkat NFkB inh, Gli-Sufu block) | SMARCA2 conf inactive | GAL4-VP16 Luc 7.0
N#CC1=C(N)Oc2n[nH]c(-c3cccnc3)c2C1c1ccc([N+](=O)[O-])o1 (configuration not stated)	SMARCA2 activ 10 (no result: esBAF inh) | SMARCA2 conf inactive | GAL4-VP16 Luc inactive
C[C@@H]1CCCCO[C@@H](CN(C)Cc2ccc(C(F)(F)F)cc2)[C@@H](C)CN([C@@H](C)CO)C(=O)c2cc(NC(=O)CCC(F)(F)F)ccc2O1	none (no result: 697 NFkB inh, SMARCA2 activ, Jurkat NFkB inh, Gli-Sufu block)
CCCN1CCN(CCCNC(=O)c2ccc3nc(N4CCCCC4)sc3c2)CC1	SMARCA2 activ 13.5, esBAF inh 77.0 | SMARCA2 conf 13.6 | GAL4-VP16 Luc 13.0
c1ccc(-c2csc(Nc3ccc4c(c3)OCO4)n2)cc1	SMARCA2 activ 11.3 (no result: 697 NFkB inh, Jurkat NFkB inh, Gli-Sufu block) | SMARCA2 conf inactive | GAL4-VP16 Luc 9.3
c1ccc(Nc2ncnc3sc4c(c23)CCC4)cc1	none
CN1CCN(C(=O)C[C@@H]2CC[C@H]3[C@@H](COC[C@H](O)CN3CC3CC3)O2)CC1	none (no result: 697 NFkB inh, SMARCA2 activ, Jurkat NFkB inh, Gli-Sufu block)
O=C(C[C@@H]1C[C@@H]2c3cc(NC(=O)C4CCC4)ccc3O[C@@H]2[C@@H](CO)O1)NCc1ccccc1F	none (no result: 697 NFkB inh, SMARCA2 activ, Jurkat NFkB inh, Gli-Sufu block)
O=C(CSC1=NCCS1)N1CCc2ccccc21	SMARCA2 activ 8.1 (no result: esBAF inh) | SMARCA2 conf 12 | GAL4-VP16 Luc 8.4
Cc1oc(=O)c(NC(=O)c2cccc(Cl)c2)cc1C(=O)c1ccccc1	SMARCA2 activ 8.6 | SMARCA2 conf inactive | GAL4-VP16 Luc 10.1
COc1ccc2nc(N3C(=O)CNC3=S)sc2c1	SMARCA2 activ 8.6 (no result: esBAF inh) | SMARCA2 conf 13.8 | GAL4-VP16 Luc 10.4
CCN(CC)c1ccc(/C=N/NC(=O)Nc2ccccc2)cc1	SMARCA2 activ 11 (no result: esBAF inh) | SMARCA2 conf 11 | GAL4-VP16 Luc 11
O=C(CC(F)(F)F)N1C[C@@H]2[C@H](c3ccccc31)[C@H](CO)N2CC1CCCCC1	none (no result: 697 NFkB inh, SMARCA2 activ, Jurkat NFkB inh, Gli-Sufu block)
CC(=O)c1ccc(NCCCN2CCC(C(O)(c3ccccc3)c3ccccc3)CC2)cc1	SMARCA2 activ 9.6 (no result: 697 NFkB inh, esBAF inh, Jurkat NFkB inh, Gli-Sufu block) | SMARCA2 conf inactive | GAL4-VP16 Luc inactive
O=C(NNC1CC(=O)N(c2ccc(Br)cc2)C1=O)c1cccs1 (configuration not stated)	none
Cc1cc(C)nc(NC(=O)/C=C/c2ccccc2Cl)c1	none (no result: esBAF inh)
C/C(CC(=O)Nc1ccc2c(c1)OCO2)=N\NC(=O)c1ccccc1N	SMARCA2 activ 16.8 (no result: esBAF inh) | SMARCA2 conf inactive | GAL4-VP16 Luc inactive
COc1ccc(/C=N/N=C2/NC(=O)C(c3ccccc3)(c3ccccc3)S2)cc1	SMARCA2 activ 8.3 | SMARCA2 conf inactive | GAL4-VP16 Luc inactive
COc1ccc(Nc2nc(-c3ccccc3)nc3ccccc23)c(OC)c1	none
Cc1cccc(NC(=O)CN2C(=O)N/C(=C\c3ccccc3OCc3ccc(C(=O)O)cc3)C2=O)c1	SMARCA2 activ 8.7 | SMARCA2 conf inactive | GAL4-VP16 Luc inactive
CCc1[nH]nc2c1C(c1ccsc1)C(C#N)=C(N)O2 (configuration not stated)	none
CC(=O)c1ccc(NC(=O)c2cc(Cl)sc2Cl)cc1	SMARCA2 activ 9.3 (no result: esBAF inh) | SMARCA2 conf inactive | GAL4-VP16 Luc 7.5
CSc1ccccc1OCc1cc(C(=O)N(C)Cc2ccncn2)no1	none (no result: esBAF inh)
C/C(CC(=O)Nc1ccc2c(c1)OCCO2)=N\NC(=O)c1ccccn1	SMARCA2 activ 9.5, esBAF inh 51.9 | SMARCA2 conf inactive | GAL4-VP16 Luc inactive
CC(=O)N1c2ccccc2N=C(c2ccc3c(c2)OCO3)C1C(=O)NCc1ccccc1 (configuration not stated)	SMARCA2 activ 10.8 (no result: 697 NFkB inh, esBAF inh, Jurkat NFkB inh, Gli-Sufu block) | SMARCA2 conf inactive | GAL4-VP16 Luc inactive
CC1CCN(c2nc3ccc(C(=O)NCCCN4CCCCC4C)cc3s2)CC1 (configuration not stated)	SMARCA2 activ 8.1, esBAF inh 72.2 (no result: Gli-Sufu block) | SMARCA2 conf 15.4 | GAL4-VP16 Luc 14.6
C[C@@H]1CN([C@@H](C)CO)C(=O)c2cccc(NC(=O)NC3CCCCC3)c2O[C@H]1CN(C)C(=O)Nc1ccc2c(c1)OCO2	none (no result: 697 NFkB inh, SMARCA2 activ, Jurkat NFkB inh, Gli-Sufu block)
O=C(Cc1ccccn1)NCC[C@H]1CC[C@H](NC(=O)Nc2ccccc2)[C@@H](CO)O1	none (no result: 697 NFkB inh, SMARCA2 activ, Jurkat NFkB inh, Gli-Sufu block)
COc1ccc(-c2noc(C3CCCN(C(=O)Nc4cc(C)cc(C)c4)C3)n2)cc1 (configuration not stated)	SMARCA2 activ 10.2 (no result: 697 NFkB inh, esBAF inh, Jurkat NFkB inh, Gli-Sufu block) | SMARCA2 conf inactive | GAL4-VP16 Luc 9.7
CO[C@H]1CN(C)C(=O)c2cc(NC(=O)Nc3ccccc3F)ccc2OC[C@H](C)N(CCC(F)(F)F)C[C@@H]1C	none (no result: 697 NFkB inh, SMARCA2 activ, Jurkat NFkB inh, Gli-Sufu block)
Cc1cc(C)c2c(N)c3cccc(C)c3nc2n1	SMARCA2 activ 27.7 (no result: 697 NFkB inh, esBAF inh, Jurkat NFkB inh) | SMARCA2 conf 347.4 | GAL4-VP16 Luc 6.1
COc1ccc(-n2nnnc2S(=O)(=O)Cc2ccc(C(=O)O)cc2)cc1	SMARCA2 activ 13.3 | SMARCA2 conf 15.2 | GAL4-VP16 Luc inactive
C[C@H](CO)N1C[C@H](C)[C@H](CN(C)C(=O)c2cccnc2)Oc2cc(C3=CCCC3)ccc2S1(=O)=O	none (no result: 697 NFkB inh, SMARCA2 activ, Jurkat NFkB inh, Gli-Sufu block)
COc1ccc(NC(=O)C/C(C)=N/NC(=O)c2ccccn2)c(OC)c1	SMARCA2 activ 10.0 (no result: esBAF inh) | SMARCA2 conf inactive | GAL4-VP16 Luc 5.8
CC(=O)N(C)C[C@H]1Oc2ncc(-c3cccnc3)cc2C(=O)N([C@H](C)CO)C[C@H]1C	none (no result: 697 NFkB inh, SMARCA2 activ, Jurkat NFkB inh, Gli-Sufu block)
Cc1cccn2c(=O)c3cc(C(=O)NCCN4CCOCC4)c(=N)n(CCc4ccccc4)c3nc12	SMARCA2 activ 10.7 | SMARCA2 conf inactive | GAL4-VP16 Luc inactive
